Inconclusive results are not listed. Calls of active or inactive are those of the source. The call rests on the fitted dose curve; in most records, active means well fitted inhibition curve with a large enough effect; inconclusive means small, poorly fitted or top-dose-only effect; inactive means flat fitted curve, though single readings scatter.
How the values were obtained:
Experiment in all cases: qHTS profiling for inhibitors of Plasmodium falciparum proliferation (AID 504749); further: nearly all actives have a fitted effect of over 60% in size
Settings in all cases: P. falciparum in erythrocytes, SYBR Green DNA, 72 h; series mostly up to 28.7 µM
CP256 = test system: CP256
Procedure, shortened: (§1)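 SYBR Green fluorescence of parasite DNA, read after lysis and overnight dark incubation, measured growth over 72 h in erythrocyte culture at 0.3% parasitemia and 2.5% hematocrit. Data normalised to DMSO and 0.29 uM artemisinin, with plate-drift correction.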

CP260 = test system: CP260
Procedure, shortened: as §1

CP262 = test system: CP262
Procedure, shortened: as §1

CP265 = test system: CP265
Procedure, shortened: as §1

CP266 = test system: CP266
Procedure, shortened: as §1

CP268 = test system: CP268
Procedure, shortened: as §1

CP269 = test system: CP269
Procedure, shortened: as §1

CP286 = test system: CP286
Procedure, shortened: as §1

CP291 = test system: CP291
Procedure, shortened: as §1

CP297 = test system: CP297
Procedure, shortened: as §1

CP305 = test system: CP305
Procedure, shortened: as §1

CP315 = test system: CP315
Procedure, shortened: as §1

CP325 = test system: CP325
Procedure, shortened: as §1

CP329 = test system: CP329
Procedure, shortened: as §1

CP335 = test system: CP335
Procedure, shortened: as §1

DFO2036 = test system: DFO2036
Procedure, shortened: as §1

DIV14 = test system: DIV14
Procedure, shortened: as §1

DIV17 = test system: DIV17
Procedure, shortened: as §1

DIV30 = test system: DIV30
Procedure, shortened: as §1

Dd2 = test system: Dd2
Procedure, shortened: as §1

ECU = test system: ECU
Procedure, shortened: as §1

FAB9 = test system: FAB9
Procedure, shortened: as §1

GB4 = test system: GB4
Procedure, shortened: as §1

HB3 = test system: HB3
Procedure, shortened: as §1

ICS = test system: ICS
Procedure, shortened: as §1

N140 = test system: N140
Procedure, shortened: as §1

P93_24 = test system: P93_24
Procedure, shortened: as §1

P94_40 = test system: P94_40
Procedure, shortened: as §1

PAD = test system: PAD
Procedure, shortened: as §1

PC15 = test system: PC15
Procedure, shortened: as §1

PC26 = test system: PC26
Procedure, shortened: as §1

PC49 = test system: PC49
Procedure, shortened: as §1

SC27B = test system: SC27B
Procedure, shortened: as §1

TAB109 = test system: TAB109
Procedure, shortened: as §1

TAB113 = test system: TAB113
Procedure, shortened: as §1

TAB165 = test system: TAB165
Procedure, shortened: as §1

W2 = test system: W2
Procedure, shortened: as §1

Measured: Potency
Potency means the concentration at half of the fitted maximal effect.

C=C[C@@H]1CN2CC[C@H]1C[C@H]2[C@H](O)c1ccnc2ccccc12
active: CP256 1120 nM | CP260 794 nM | CP262 379 nM | CP265 891 nM | CP266 1510 nM | CP268 1200 nM | CP269 1070 nM | CP286 794 nM | CP291 675 nM | CP297 757 nM | CP305 757 nM | CP315 1200 nM | CP325 675 nM | CP329 1510 nM | CP335 757 nM | DFO2036 355 nM | DIV14 426 nM | DIV17 379 nM | DIV30 757 nM | Dd2 891 nM | ECU 199 nM | FAB9 112 nM | GB4 169 nM | HB3 224 nM | ICS 224 nM | N140 794 nM | P93_24 447 nM | P94_40 398 nM | PAD 501 nM | PC15 224 nM | PC26 426 nM | PC49 891 nM | SC27B 1000 nM | TAB109 178 nM | TAB113 501 nM | TAB165 355 nM | W2 338 nM

— PubChem BioAssay (NCATS)
